Test results reported in PubChem BioAssay (NCATS).
The source made the active and inactive calls.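 Rule for the calls: active = compounds whose dose series gives a full or clear partial fitted curve of increased nuclear translocation; inconclusive = weak partial curve or effect only at the top dose; inactive = no dose-dependent translocation response.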

Biological target: Glucocorticoid receptor (Homo sapiens) (UniProt P04150)
Test: GR-GFP Redistribution (AID 450)
Settings: U2OS GR-GFP nuclear translocation, laser cytometry, 2 h; series mostly up to 20.6 µM
Potency is the fitted concentration of half-maximal effect.

Sequence of Glucocorticoid receptor (Homo sapiens) (P04150 whole entry, looked up): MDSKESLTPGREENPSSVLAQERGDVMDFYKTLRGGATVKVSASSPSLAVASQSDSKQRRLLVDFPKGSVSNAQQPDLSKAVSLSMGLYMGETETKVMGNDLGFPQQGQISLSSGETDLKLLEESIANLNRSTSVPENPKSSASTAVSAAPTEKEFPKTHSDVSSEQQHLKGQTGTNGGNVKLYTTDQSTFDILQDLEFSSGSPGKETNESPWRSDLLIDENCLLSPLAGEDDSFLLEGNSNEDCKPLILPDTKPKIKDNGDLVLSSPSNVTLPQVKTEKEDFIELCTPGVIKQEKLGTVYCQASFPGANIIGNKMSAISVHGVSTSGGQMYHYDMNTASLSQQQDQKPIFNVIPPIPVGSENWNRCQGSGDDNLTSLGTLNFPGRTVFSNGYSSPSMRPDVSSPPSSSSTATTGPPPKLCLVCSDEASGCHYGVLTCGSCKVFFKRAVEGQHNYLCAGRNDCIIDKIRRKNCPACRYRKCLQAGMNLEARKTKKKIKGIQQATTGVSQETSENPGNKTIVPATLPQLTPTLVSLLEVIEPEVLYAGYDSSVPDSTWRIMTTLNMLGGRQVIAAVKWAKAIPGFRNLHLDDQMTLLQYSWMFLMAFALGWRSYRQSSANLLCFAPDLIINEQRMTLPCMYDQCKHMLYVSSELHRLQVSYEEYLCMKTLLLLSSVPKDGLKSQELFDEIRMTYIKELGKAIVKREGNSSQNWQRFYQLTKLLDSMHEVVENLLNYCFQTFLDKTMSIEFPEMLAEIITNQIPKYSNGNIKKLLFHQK

Potency, inactive:
O=C(O)C1CCCCN1S(=O)(=O)c1cccc2nsnc12 (stereo not given) > 20.6 µM, Cn1c(=O)c2c3c(sc2n2c(SCC(N)=O)nnc12)CC(C(C)(C)C)CC3 (stereo not given) > 20.6 µM, CCOC(=O)C(NC=O)(NC(C)(C)C)C(=O)OCC > 20.6 µM, CCOC(=O)c1ccc(NC(=O)COc2ccccc2OC)cc1 > 20.6 µM, O=S(=O)(/C=C/c1ccccc1)Nc1ccc2c(c1)OCO2 > 20.6 µM, CC(C)(C)NC(=O)/C=N/O > 20.6 µM, Cc1ccc(OCC(=O)N(C)CCc2ccccn2)cc1 > 20.6 µM, O=C(O)c1cc2sccc2s1 > 20.6 µM, COc1cc(C2C(C(C)=O)=C(O)C(=O)N2c2ccc(Br)cn2)ccc1O (stereo not given) > 20.6 µM, Cc1[nH]c2ccc(F)cc2c(=O)c1SC(F)(F)C(F)C(F)(F)F (stereo not given) > 20.6 µM, CN(C)CC(O)COc1ccc(C(C)(C)c2ccc(OCC(O)CN(C)C)cc2)cc1 (stereo not given) > 20.6 µM, CCC(CC)n1[nH]c(=O)cc1N > 20.6 µM, COc1ccc(C(C)=O)cc1CSCCC(=O)O > 20.6 µM, COc1ccc(NC2CC(=O)N(C)C2=O)cc1 (stereo not given) > 20.6 µM, Cc1nnc2n(-c3ccccc3)c(=O)c3c4c(sc3n12)COC(C)(C)C4 > 20.6 µM, CN1C(=O)NC(c2ccccc2)C2=C1CN(Cc1ccccc1)C2=O (stereo not given) > 20.6 µM, COc1cccc(N2CCN(c3ncnc4c3[nH]c3ccc(F)cc34)CC2C)c1 (stereo not given) > 20.6 µM, N#Cc1c(-c2ccco2)cc(C2CC2)nc1N > 20.6 µM, COC(=O)c1ccc(C2/C(=C(/O)c3ccc(OC)cc3)C(=O)C(=O)N2c2cc(C)on2)cc1 (stereo not given) > 20.6 µM, CC(=O)[C@H]1CC[C@H]2[C@@H]3CCC4=CC(=O)CC[C@]4(C)[C@H]3[C@H](O)C[C@]12C > 20.6 µM, Cc1ccc(N2C(=O)CC3(CC4C=CC3C4)C2=O)cc1 (stereo not given) > 20.6 µM, COc1cccc(/C(O)=C2/C(=O)C(=O)N(CCN(C)C)C2c2ccc(Br)cc2)c1 (stereo not given) > 20.6 µM, CC(C)C1Cc2c(sc3c2c(=O)n(Cc2ccccc2)c2nncn32)CO1 (stereo not given) > 20.6 µM, Cc1cc(C)c2nc(SCCC#N)nc(C)c2c1 > 20.6 µM, COc1cc(-c2nn3c(-c4ccco4)nnc3s2)cc(OC)c1OC > 20.6 µM
